Source: PubChem (National Center for Advancing Translational Sciences (NCATS))
HTT aggregate – qHTS Multiplex Assay to Identify Dual Action Probes in a Cell Model of Huntington: Aggregate Formation (GFP); PC12 HttQ103-GFP aggregates, Acumen cytometry, 40 h; Potency, µM (doses to about 46.1 µM), most hits filed as inhibitors; 1.1% of 220,000 active; further: nearly all actives have a fitted effect of over 60% in size
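Steps: seed 1500 PC12 HTTQ103-GFP cells/well; add tebufenozide, 100 nM final; add compound titration; add ATPLite reagent; quantify GFP aggregates by laser scanning cytometry.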
HTT cytoprotect – qHTS Multiplex Assay to Identify Dual Action Probes in a Cell Model of Huntington: Cytoprotection (ATP) | PC12 HTT-Q103 induced, cytoprotection, ATP luminescence, 40 h | Potency, µM (highest dose often 56.4 µM), most hits filed as activators | 0.14% of 230,000 active | AID 1471, 2008; further: nearly all actives have a fitted effect of over 45% in size
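Compounds were screened for protection of PC12 cells against cell death after tebufenozide induction (100 nM final) of mutant Huntingtin exon 1 (Q103) fused to GFP.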
PNC assembly inh – High Content Assay for Compounds that inhibit the Assembly of the Perinucleolar Compartment | PC3M PTB-GFP, PNC prevalence imaging, 16 h; active compounds read low | activity change (PNC), negative = inhibition, % at 10 µM | 3.1% of 140,000 active | AID 2417, 2010;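 active means readout at or below -70, meaning at least 70% loss of cells showing the perinucleolar compartment, a nuclear body marking cancer cells; inconclusive means readout between -30 and a set limit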
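Compounds are pinned in duplicate onto adhered PC3M cells stably expressing GFP-tagged PTB and incubated 16 h at 37 C. Cells are then fixed, nuclei stained with Hoechst, and PNC-positive cells counted.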
Numbers stand for hits; – = inactive; ? = inconclusive; · = no result given; [ ] = remark or other dose. Many of the other results were omitted from the sample, so hits are more common in it than they were. Unless noted, the call rests on the fitted dose curve; in most records, active means well fitted curve in the direction sought with a large enough effect; inconclusive means small, poorly fitted or top-dose-only effect, or another doubt; inactive means no such curve, though single readings can be large; an effect the other way counts as inactive or inconclusive.

SMILES | HTT aggregate | HTT cytoprotect | PNC assembly inh
COc1ccc(C(=O)c2c(C)c3ccccc3n2CC(O)CNC(C)C)cc1 (configuration not stated) | 22µM | · | –
CCN(CC)CCCNc1ncnc2ccccc12 | –[9.22 µM] | –[10 µM] | ·
Cc1cccc(N2CCN(C(=O)C3CCN(c4nnc(-n5cccc5)s4)CC3)CC2C)c1 (configuration not stated) | ? | –[10 µM] | -112
Cc1nn(Cc2ccccc2)c(=O)n1N(C)c1ncc(C(F)(F)F)cc1Cl | – | – | –
CC(=O)c1ccc2c(c1)Cc1cc(C(C)=O)ccc1-2 | – | –[10 µM] | ?
O=C(CNC(=O)c1ccccc1O)N/N=C/c1cc(Br)ccc1OC(=O)/C=C/c1ccco1 | 2.5µM | – | ·
O=C1CCSc2ccc(Cl)cc2N1Cc1cccc(Cl)c1 | 22µM | –[10 µM] | ?
COC(=O)c1ccc(Cn2c(CN3CCOCC3)nc3ccccc3c2=O)o1 | – | – | –
CCOc1ccc(CNC(=O)c2cc3oc4ccccc4c3n2C)cc1 | – | – | ?
O=C(CNS(=O)(=O)c1cccs1)NCc1ccccc1 | – | – | ·
Cc1ccc(S(=O)(=O)NC(C)(C)CSc2nnc(Nc3ccccc3)s2)cc1 | –[9.22 µM] | – | ?
CC(C)(C)C(=O)Nc1ccc(C(=O)N/N=C/c2ccccc2OC(=O)c2ccccc2)cc1 | 11µM | – | –
Cc1ccc(Sc2c(O)c3ccccc3n(C)c2=O)cc1 | – | · | –
CCn1cc(/C=C/C(=O)NCc2c(C)nn(C)c2C)cn1 | – | – | –
Cc1ccnn1CC(=O)N/N=C/c1cn[nH]c1-c1ccc(F)cc1 | –[9.22 µM] | –[10 µM] | ·
NC(N)=NC[C@@H]1CCCCCCN1 | · | –[10 µM] | ·
CC(C)(C)OC(=O)N1CCC[C@H]1c1nnc(SCc2ccc(Cl)cc2Cl)o1 | ? | – | –
Cn1c(CSc2ncccn2)nnc1SCC(=O)N1CCCCCC1 | –[9.22 µM] | –[10 µM] | ·
CC(=O)NCCC(=O)Nc1sc2c(c1-c1nc3ccccc3[nH]1)CCCC2 | – | – | -80
CCOC(=O)c1nn(-c2ccc(Cl)cc2)c2nc(Nc3ccccc3)cc(=O)n12 | ? | – | –
Cn1c2c(c(=O)n(C)c1=O)[C@@]1(C(=O)Nc3ccccc31)C(C#N)=C(N)O2 | 13µM | –[10 µM] | –
O=C(Cn1ncc2c(=O)oc3ccccc3c21)NCC1CCCO1 (configuration not stated) | – | –[10 µM] | -119
C/C(Cn1nnc([N+](=O)[O-])n1)=N\NC(=O)c1ccncc1 | ? | – | ·
Cc1oc(-c2ccccc2)nc1C(=O)OCC(=O)NC(=O)NCC(C)C | – | – | –
COc1cc2nc(C3CCC3)n(NC(=O)C3CCC(OC)CC3)c(=O)c2cc1OC (configuration not stated) | – | –[10 µM] | –
SMILES | HTT aggregate | HTT cytoprotect | PNC assembly inh
COc1ccc(C(=O)OCC(=O)Nc2cc(C)c(C)cc2[N+](=O)[O-])cc1 | – | –[10 µM] | –
O=C(NCc1ccco1)c1ccc2c(c1)C(=O)N(C1CCCCC1)C2=O | – | – | –
N#C/C(=C\c1c[nH]c2ccccc12)c1nnc2n1CCCCC2 | ? | –[10 µM] | –
COCCn1c(=O)c(-c2cn(C)c3ccccc23)nc2cnc(N3CCOCC3)nc21 | · | – | ·
CC1(C)CC(=O)C2=C(C1)N=C1SCCC(=O)N1C2c1ccccc1 (configuration not stated) | – | –[10 µM] | ?
CCCn1nc(C(=O)Nc2ccc(S(=O)(=O)Nc3ncccn3)cc2)c2ccccc2c1=O | –[9.22 µM] | –[10 µM] | ·
Cc1ccc(C(OCC(O)CN2CCCCC2CO)c2ccccc2)cc1 (configuration not stated) | – | –[10 µM] | ·
O=C(N/N=C/c1ccc2c(c1)OCO2)c1cc(-c2ccc(F)cc2)nc2ccccc12 | – | –[10 µM] | -96
Nc1ncnc(NCc2ccccc2)c1[N+](=O)[O-] | 11µM | · | –
COc1cc(C2c3c(-c4cc(C)cc(C)c4O)n[nH]c3C(=O)N2CCCO)cc(OC)c1OC (configuration not stated) | – | – | -100.0
Cc1nn(-c2ccccc2)c(C)c1/C=N/NC(=O)c1cc(-c2ccc(Br)s2)[nH]n1 | ? | –[10 µM] | –
CC1=C2C(O)C(=O)OC3CC4C(C)(C)C(=O)C=C[C@]4(C)C(CC1)[C@@]23C (some centres not stated) | · | – | ·
COc1ccc(Cn2c(-c3ccc(C)cc3)c[n+]3ccccc23)cc1 | 8.91µM | –[1.9 µM] | –
COC(=O)N/N=C(\C)c1ccc2ccccc2c1OC(F)F | ? | 0.794µM | –
CCCCNS(=O)(=O)c1ccc2nc(SCC(=O)Nc3cccc(F)c3)[nH]c2c1 | – | · | -98
CSCCC(NC(=O)c1ccc([N+](=O)[O-])cc1Cl)C(=O)OCC(=O)N(C)C (configuration not stated) | – | –[1.9 µM] | –
CCOC(=O)C1=C(N)OC2=C(C(=O)CCC2)C1c1sccc1C (configuration not stated) | – | · | –
CN1C(=O)NC2(O)C(=O)c3ccccc3C12O (configuration not stated) | – | –[10 µM] | ?
CC(=O)c1c(O)c2ccccc2n(C)c1=O | – | ? | ·
Cc1ccccc1Cn1nc(C)c(NC(=O)/C=C/c2cnn(C)c2C)c1C | – | –[10 µM] | ?
COc1ccccc1C(=O)NCC(=O)N/N=C/c1cc(Br)ccc1OCc1ccccc1 | – | –[10 µM] | –
CCOC(=O)c1ccc(NC(=S)NCCC2=CCCCC2)cc1 | – | –[10 µM] | –
CCOc1ccc(CNC(=S)N/N=C\c2ccc([N+](=O)[O-])cc2)cc1 | – | –[10 µM] | -92.2
Clc1ccc(Br)cc1-c1nc(-c2ccncc2)no1 | ? | – | –
COc1ccc(NC(=O)NN2CCOCC2)cc1OC | – | – | ·
SMILES | HTT aggregate | HTT cytoprotect | PNC assembly inh
Cc1cc(C)cc(NS(=O)(=O)c2cnc(Cl)c(Cl)c2)c1 | – | – | ?
Cc1ccc(-c2nn(CC(=O)NCCN3CCOCC3)c(=O)c3ccccc23)cc1 | ? | – | –
O=C(c1ccccc1C(=O)N1CCN(c2ccccc2)CC1)N1CCN(c2ccccc2)CC1 | – | –[10 µM] | –
COCc1cc(=O)[nH]c(/N=C(\N)Nc2ccc(Oc3ccccc3)cc2)n1 | ? | – | –
C/C=C/Cn1c(SCCCc2ccccc2)nc2c1c(=O)[nH]c(=O)n2C | – | – | -119
Cc1ccccc1NC1=C(Cl)C(=O)OC1OC(C)C (configuration not stated) | – | – | ?
O=C(Nc1cccc2cccnc12)c1cccnc1 | ? | – | -85
O=C(NC1(C(F)(F)F)NC(=O)N(c2ccc(F)c(Cl)c2)C1=O)c1ccncc1 (configuration not stated) | – | – | –
COc1cccc(-c2cc(C(=O)Nc3c(C)nn(Cc4ccccc4C)c3C)no2)c1 | – | – | –
O=C(Nc1c2c(nc3ccccc13)CCCC2)c1ccccc1Cl | – | –[10 µM] | –
CCOC(=O)c1oc2ccc(CNC(C)(C)C)c(Cl)c2c1C | – | –[10 µM] | -119
O=C(NCC1CCCO1)C1CCC(=O)N1CCc1ccccc1 (configuration not stated) | – | – | -102
